From the supplement of paper PMC4723716

Test system: Plasmodium falciparum NF54 gametocytes
Experiment: viability index relative to DMSO control (fraction); higher = less gametocyte killing
Settings: 12.5 µM, incubation time: 72 h
How it was run: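 P. falciparum NF54 gametocytes of each stage (I–V), in serum-containing medium (0.50% gametocytemia, 1.25% hematocrit, 40 µl), were incubated with compound at 12.5 µM in 384-well plates for 72 hr at 37°C under low oxygen. Wells received 5 µl of 5 µM MitoTracker Red CMXRos for 20 min. Then 5 µl was moved into 40 µl of 500 nM dye in serum-free medium and imaged after 30 min (three fields). The viability index was the gametocyte particle count divided by the plate mean of DMSO wells.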

[1] = gametocyte stage: Stage I viability index
[2] = gametocyte stage: Stage II viability index
[3] = gametocyte stage: Stage III viability index
[4] = gametocyte stage: Stage IV viability index
[5] = gametocyte stage: Stage V viability index

| Structure (SMILES) | viability index [1] | viability index [2] | viability index [3] | viability index [4] | viability index [5] |
| --- | --- | --- | --- | --- | --- |
| Cc1ccc(C)c(Cn2c(N3CCC(C(=O)NCc4cccs4)CC3)nc3ccccc32)c1 | 0.741 | 0.378 | 0.438 | 0.342 | 0.221 |
| CCOc1ccc(Nc2ccnc3cc(Cl)ccc23)cc1 | 0.0699 | 0.411 | 0.852 | 0.728 | 0.558 |
| CCCc1c(C)nc2ccccc2c1O | 0.634 | 0.705 | 0.844 | 0.72 | 1.02 |
| COc1ccc(-c2c(C)nn3c(N)c(C#N)cnc23)cc1OC | 0.0343 | 0.00676 | 0.0325 | 0.0942 | 0.0769 |
| Cc1ccc(Nc2nc(N)c3ccccc3n2)cc1Cl | 0.0341 | 0.49 | 0.695 | 0.753 | 0.481 |
| O=C(NC1CCN(Cc2ccccc2)CC1)c1cc(C(=O)NC2CCN(Cc3ccccc3)CC2)cc(C(=O)NC2CCN(Cc3ccccc3)CC2)c1 | 0.0629 | 0.0649 | 0.0393 | 0.0475 | 0.013 |
| CCN(CC)CCNc1ccnc2cc(Cl)ccc12 | 0.0376 | 0.295 | 0.789 | 0.726 | 0.626 |
| CCOc1ccc(-n2cc(-c3ccccc3)c3c(SCc4cc(C)ccc4C)ncnc32)cc1 | 1.12 | 0.908 | 0.934 | 1.03 | 1.03 |
| O=C(Nc1ccc(C23CC4CC(CC(c5ccccc5)(C4)C2)C3)cc1)c1cccs1 | 0.939 | 0.824 | 0.986 | 0.744 | 1.14 |
| CCn1c(SCC(=O)Nc2cc(C(F)(F)F)ccc2Cl)nc2ccccc2c1=O | 0.787 | 0.953 | 1.17 | 1.14 | 1.03 |
| CCN(CC)CCCNc1ccnc2cc3ccccc3cc12 | 0.0594 | 0.485 | 0.972 | 0.946 | 1.1 |
| COc1ccccc1CNC(=O)C1c2ccccc2C(=O)N(CC(C)C)C1c1cccs1 (stereo not given) | 0.951 | 0.807 | 1.01 | 0.976 | 1 |
| CCCN(CCC)CCCNC(=O)c1cc2c(-c3ccc(OC)c(OC)c3)nn(C)c2s1 | 0.302 | 0.754 | 0.996 | 0.954 | 0.868 |
| CCCCOc1ccc(C(=O)Nc2cc(C)on2)cc1 | 1.02 | 0.815 | 0.973 | 0.942 | 0.78 |
| O=C(Nc1ccc(CN2CCOCC2)cc1)c1ccc(-c2cc(Cl)ccc2Cl)o1 | 0.302 | 0.64 | 1.15 | 1.04 | 1.04 |
| Cc1ccc2nc(C)cc(Nc3cccc(C(F)(F)F)c3)c2c1 | 0.325 | 0.504 | 0.803 | 0.829 | 0.857 |
| CCC(C)NCC(O)(c1ccc(Cl)cc1)c1ccc(Cl)cc1 (stereo not given) | 0.0354 | 0.0657 | 0.378 | 0.584 | 0.615 |
| Cc1ccc(Cl)cc1N1CCN(CCCNC(=O)C2CCN(c3nc4ccccc4[nH]3)CC2)CC1 | 0.158 | 0.517 | 0.628 | 0.426 | 0.407 |
| COc1ccc(-n2ccnc2SCC(=O)Nc2cc(C)ccc2C)c(OC)c1 | 1.07 | 0.949 | 0.975 | 0.939 | 0.989 |
| CC(C)CCNCC(O)Cn1c2ccccc2c2ccccc21 (stereo not given) | 0.0507 | 0.0691 | 0.0706 | 0.193 | 0.0779 |

| Structure (SMILES) | viability index [1] | viability index [2] | viability index [3] | viability index [4] | viability index [5] |
| --- | --- | --- | --- | --- | --- |
| O=C(Nc1ccc(-c2nc3cc(NC(=O)c4ccc(Cl)cc4)ccc3[nH]2)cc1)c1ccc(Cl)cc1 | 0.0481 | 0.00583 | 0.0176 | 0.00316 | 0 |
| Oc1c2c(nc3cc(-c4ccccc4)nn13)CCCC2 | 1.07 | 0.786 | 1.07 | 0.878 | 0.879 |
| N=c1n(CCN2CCCCC2)c2ccccc2n1CC(=O)c1ccc(Cl)c(Cl)c1 | 0.115 | 0.281 | 0.848 | 0.886 | 0.753 |
| COc1ccc(N2CCN(C(CNC(=O)CC(C)(C)C)c3ccc4c(c3)OCO4)CC2)cc1 (stereo not given) | 1.04 | 0.928 | 1.02 | 0.826 | 0.727 |
| CCCCCCOC(=O)C1=C(C)NC(=O)NC1c1ccccc1F (stereo not given) | 0.924 | 0.896 | 1.03 | 1.04 | 1.13 |
| FC(F)(F)c1cccc(Nc2nc(-c3ccccc3)nc3ncccc23)c1 | 1.17 | 1.08 | 1.33 | 1.09 | 1.15 |
| Cc1ccc(OCCCCCCNCCO)c(C)c1 | 1.13 | 1.04 | 1.05 | 0.934 | 0.909 |
| Nc1nc(Nc2cccc(F)c2)nc2ccccc12 | 0.0673 | 0.534 | 0.725 | 0.82 | 0.844 |
| Cc1cc(=O)oc2c1ccc1oc(C(=O)c3ccccc3)c(C)c12 | 0.948 | 1 | 0.867 | 0.972 | 1.01 |
| O=C(O)C1Cc2c([nH]c3ccccc23)C(c2ccc(Cl)cc2Cl)N1 (stereo not given) | 1.04 | 0.891 | 1.08 | 1.05 | 0.967 |
| COc1ccc2nc(C)cc(Nc3cccc(O)c3)c2c1 | 0.105 | 0.564 | 0.896 | 0.991 | 1.1 |
| Cc1ccc(CSCc2ccc(C(=O)NC3CC3)o2)cc1 | 0.678 | 0.965 | 1.07 | 0.924 | 0.978 |
| CCn1c(CN2CCN(Cc3ccccc3)CC2)nc2cc(NC(=O)c3cccs3)ccc21 | 0.701 | 0.837 | 0.924 | 0.967 | 1.05 |
| OC(CNC1CCCCC1)Cn1c2ccc(I)cc2c2cc(I)ccc21 (stereo not given) | 0.116 | 0.0916 | 0.122 | 0.168 | 0.13 |
| Cc1cccc(-n2ncc3c(=O)[nH]c(-n4nc(C)cc4NC(=O)c4cc5ccccc5o4)nc32)c1 | 0.466 | 0.473 | 0.792 | 0.9 | 0.791 |
| Cc1sc(NC(=O)c2ccco2)c(C(c2cccnc2)N2CCC(Cc3ccccc3)CC2)c1C (stereo not given) | 0.00962 | 0.0408 | 0.261 | 0.418 | 0.351 |
| CCOc1ccc(C=Cc2nc(=O)c3ccccc3o2)cc1 | 0.549 | 0.836 | 0.85 | 0.805 | 0.67 |
| COc1ccccc1N1CCN(C(CNS(=O)(=O)c2ccc(Cl)cc2)c2cccnc2)CC1 (stereo not given) | 0.188 | 0.564 | 1.04 | 0.815 | 0.912 |
| CCOC(=O)c1cnc2ccc(CC)cc2c1O | 0.377 | 0.505 | 0.734 | 0.733 | 0.846 |
| Cc1ccc(-c2nc3ccccc3o2)cc1NCc1cc(Cc2ccccc2)ccc1O | 0.0201 | 0.0666 | 0.389 | 0.513 | 0.792 |

| Structure (SMILES) | viability index [1] | viability index [2] | viability index [3] | viability index [4] | viability index [5] |
| --- | --- | --- | --- | --- | --- |
| Cc1ccc(-c2cc3c(SCC(=O)Nc4cc(C(F)(F)F)ccc4Cl)nccn3n2)cc1 | 1.03 | 0.896 | 1.11 | 0.921 | 0.791 |
| COc1ccc(C(=O)NC(c2ccccc2Cl)c2cc(Cl)c3cccnc3c2O)cc1 (stereo not given) | 0.11 | 0.0824 | 0.167 | 0.241 | 0.221 |
| O=C(Cc1ccccc1)NC(c1ccc(Cl)cc1)c1c(O)ccc2ccccc12 (stereo not given) | 0.0691 | 0.316 | 0.631 | 0.604 | 0.857 |
| COc1ccc(-c2cn3c(C(=O)Nc4ccccc4Cl)c(-c4ccccc4)c4c3n2CCCC4)cc1 | 0.673 | 0.531 | 0.719 | 0.794 | 0.779 |
| Nc1ccc(-c2nc3cc(Cc4ccc5[nH]c(-c6ccc(N)cc6)nc5c4)ccc3[nH]2)cc1 | 0.0227 | 0.00833 | 0.0204 | 0.0127 | 0 |
| CCc1ccc(Nc2cc(C)nc3nc(C)nn23)cc1 | 0.925 | 0.736 | 1.01 | 1.1 | 1.1 |
| CCOc1ccc(CCNC(=O)c2cccs2)cc1OCC | 1.14 | 0.896 | 1.1 | 0.884 | 0.593 |
| FC(F)(F)c1cccc(CNC2CCN(CCc3ccccc3)CC2)c1 | 0.0431 | 0.464 | 0.856 | 0.83 | 0.802 |
| O=C(CSc1ccc2nnc(-c3cccc(F)c3)n2n1)Nc1ccc2c(c1)OCO2 | 1.01 | 1.02 | 1.16 | 1.16 | 1.37 |
| CCOC(=O)c1c(NC(=O)c2ccccc2)sc2c(O)c(CN(CC)CC)ccc12 | 0.0641 | 0.129 | 0.32 | 0.517 | 0.407 |
| Cc1ccccc1OCCSc1nc2ccc(NC(=O)c3cccs3)cc2s1 | 1.13 | 0.918 | 1.08 | 0.927 | 1.27 |
| O=C(CCc1ccccc1)c1ccccc1OCC(O)CN1CCCCC1 (stereo not given) | 0.00787 | 0.0616 | 0.36 | 0.465 | 0.39 |
| COc1cc(-c2nc(-c3ccc(Sc4ccccc4)cc3)c(-c3ccccc3)[nH]2)cc(OC)c1O | 0.0507 | 0.0441 | 0.0529 | 0.0222 | 0.0779 |
| Cc1cc(N(C)C)nc(Nc2ccc(NC(=O)Nc3ccccc3)cc2)n1 | 0.00262 | 0.0266 | 0.138 | 0.0285 | 0 |
| CCCCNc1nc(NC(C)(C)C)nc(NC(C)(C)C)n1 | 0.0157 | 0.0425 | 0.223 | 0.117 | 0.0649 |
| Cc1ccc2c(C)nc(Nc3nc(C)cc(-c4ccccc4)n3)nc2c1 | 0.169 | 0.3 | 0.318 | 0.231 | 0.0519 |
| COc1cc2cc(C(=O)Nc3ccccc3)c(N)nc2cc1OC | 0.0265 | 0.434 | 0.727 | 0.86 | 0.758 |
| CCn1nc(-c2ccc(C(=O)OC)cc2)nc2c(=O)n(C)c(=O)nc1-2 | 0.15 | 0.284 | 0.103 | 0.0365 | 0.044 |
| COc1cccc(Nc2nc(N)c3ccccc3n2)c1 | 0.131 | 0.524 | 0.786 | 0.797 | 0.649 |
| CSC1=NC(=Nc2c(C)cccc2C)C2(CCC(C(C)(C)C)CC2)N1c1ccc(Cl)cc1 (stereo not given) | 0.646 | 0.816 | 0.928 | 0.994 | 0.835 |
